Hit rate of the full screen: of about 5,500 compounds, about 2,000 (36%) were called active. Roughly 18% stayed inconclusive and do not appear here. No stated cut-off is given here; in the data, active means normalized growth mostly below about 0.91 (no sharp cut-off); inconclusive means no clear call, values can overlap the other calls; inactive means mostly above about 0.92. The list shows a part of the results.
Experiment: chemical genetic growth profiling, strain panel (AID 1159580);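 further: tested at 20 µM; growth read once vehicle control cultures reached saturation at 30 °C; 1 = growth at the plate median or of vehicle wells; lower values mean less growth of the strain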
Settings: growth OD

Measured: normalized growth

CC[C@@]1(O)C(=O)OCc2c1cc1n(c2=O)Cc2cc3cc(O)ccc3nc2-1
inactive: S. cerevisiae deletion strains, locus YKL068W, active compounds read low 0.996 | S. cerevisiae deletion strains, locus YKL085W, strain MDH1 (second series), active compounds read low 1.01 | S. cerevisiae deletion strains, locus YKL085W, strain MDH1, active compounds read low 1.01 | S. cerevisiae deletion strains, locus YKL160W, strain elf1, active compounds read low 1.02 | S. cerevisiae deletion strains, locus YKL190W, strain CNB1, active compounds read low 1.02 | S. cerevisiae deletion strains, locus YKR001C, strain vps1, active compounds read low 1 | S. cerevisiae deletion strains, locus YKR026C, strain gcn3, active compounds read low 0.997 | S. cerevisiae deletion strains, locus YKR091W, strain srl3, active compounds read low 1.01 | S. cerevisiae deletion strains, locus YLL001W, strain dnm1, active compounds read low 1 | S. cerevisiae deletion strains, locus YLL026W, active compounds read low 1.02 | S. cerevisiae deletion strains, locus YLL041C, strain sdh2, active compounds read low 1.02 | S. cerevisiae deletion strains, locus YLR027C, strain aat2, active compounds read low 1 | S. cerevisiae deletion strains, locus YLR039C, strain RIC1, active compounds read low 1.03 | S. cerevisiae deletion strains, locus YLR058C, strain SHM2, active compounds read low 1.02 | S. cerevisiae deletion strains, locus YLR102C, strain apc9, active compounds read low 0.992 | S. cerevisiae deletion strains, locus YLR113W, strain HOG1, active compounds read low 0.942 | S. cerevisiae deletion strains, locus YLR221C, strain rsa3, active compounds read low 0.966 | S. cerevisiae deletion strains, locus YLR258W, strain gsy2, active compounds read low 1.03 | S. cerevisiae deletion strains, locus YLR262C, strain YPT6 (second series), active compounds read low 0.984 | S. cerevisiae deletion strains, locus YLR262C, strain YPT6, active compounds read low 1.04 | S. cerevisiae deletion strains, locus YLR268W, strain sec22, active compounds read low 0.96 | S. cerevisiae deletion strains, locus YLR320W, strain mms22, active compounds read low 0.884 | S. cerevisiae deletion strains, locus YLR330W, strain CHS5, active compounds read low 1.02 | S. cerevisiae deletion strains, locus YLR342W, strain FKS1 (second series), active compounds read low 0.995 | S. cerevisiae deletion strains, locus YLR342W, strain FKS1, active compounds read low 1.01 | S. cerevisiae deletion strains, locus YLR357W, strain rsc2, active compounds read low 1.03 | S. cerevisiae deletion strains, locus YLR370C, strain arc18, active compounds read low 1.01 | S. cerevisiae deletion strains, locus YLR371W, strain rom2, active compounds read low 0.994 | S. cerevisiae deletion strains, locus YLR384C, strain iki3, active compounds read low 1.02 | S. cerevisiae deletion strains, locus YLR418C, strain cdc73, active compounds read low 1.02 | S. cerevisiae deletion strains, locus YML016C, strain PPZ1, active compounds read low 1.02 | S. cerevisiae deletion strains, locus YML120C, strain ndi1, active compounds read low 0.995 | S. cerevisiae deletion strains, locus YML124C, strain tub3, active compounds read low 0.983 | S. cerevisiae deletion strains, locus YMR058W, strain fet3, active compounds read low 1.01 | S. cerevisiae deletion strains, locus YMR078C, strain ctf18, active compounds read low 0.947 | S. cerevisiae deletion strains, locus YMR125W, strain sto1, active compounds read low 1.03 | S. cerevisiae deletion strains, locus YMR129W, active compounds read low 1.02 | S. cerevisiae deletion strains, locus YMR205C, strain PFK2, active compounds read low 0.98 | S. cerevisiae deletion strains, locus YMR223W, strain ubp8, active compounds read low 0.981 | S. cerevisiae deletion strains, locus YMR231W, strain pep5, active compounds read low 1 | S. cerevisiae deletion strains, locus YMR263W, strain SAP30, active compounds read low 1.03 | S. cerevisiae deletion strains, locus YMR307W, strain GAS1, active compounds read low 1.03 | S. cerevisiae deletion strains, locus YNL067W, strain RPL9B, active compounds read low 1.01 | S. cerevisiae deletion strains, locus YNL071W, strain lat1, active compounds read low 1.02 | S. cerevisiae deletion strains, locus YNL128W, strain TEP1, active compounds read low 1.02 | S. cerevisiae deletion strains, locus YNL183C, strain NPR1, active compounds read low 0.91 | S. cerevisiae deletion strains, locus YNL209W, strain ssb2, active compounds read low 1.03 | S. cerevisiae deletion strains, locus YNL233W, strain BNI4, active compounds read low 1.01 | S. cerevisiae deletion strains, locus YNL248C, strain rpa49, active compounds read low 1.03 | S. cerevisiae deletion strains, locus YNL271C, strain bni1, active compounds read low 0.991 | S. cerevisiae deletion strains, locus YNL298W, strain CLA4, active compounds read low 0.992 | S. cerevisiae deletion strains, locus YNL307C, strain MCK1, active compounds read low 0.979 | S. cerevisiae deletion strains, locus YNL322C, strain KRE1 (second series), active compounds read low 1.06 | S. cerevisiae deletion strains, locus YNL322C, strain KRE1, active compounds read low 1.01 | S. cerevisiae deletion strains, locus YNR049C, strain mso1, active compounds read low 1 | S. cerevisiae deletion strains, locus YNR052C, strain pop2, active compounds read low 0.997 | S. cerevisiae deletion strains, locus YOL012C, strain htz1 0.802 | S. cerevisiae deletion strains, locus YOL147C, strain pex11, active compounds read low 0.983 | S. cerevisiae deletion strains, locus YOR001W, strain rrp6, active compounds read low 0.967 | S. cerevisiae deletion strains, locus YOR061W, strain CKA2, active compounds read low 1.02 | S. cerevisiae deletion strains, locus YOR069W, strain VPS5, active compounds read low 1.02 | S. cerevisiae deletion strains, locus YOR070C, strain gyp1, active compounds read low 1.01 | S. cerevisiae deletion strains, locus YOR080W, strain dia2, active compounds read low 1.01 | S. cerevisiae deletion strains, locus YOR083W, strain WHI5, active compounds read low 1 | S. cerevisiae deletion strains, locus YOR106W, strain vam3, active compounds read low 1.03 | S. cerevisiae deletion strains, locus YOR136W, strain idh2, active compounds read low 0.971 | S. cerevisiae deletion strains, locus YOR144C, strain elg1, active compounds read low 0.988 | S. cerevisiae deletion strains, locus YOR184W, strain ser1, active compounds read low 0.972 | S. cerevisiae deletion strains, locus YOR231W, strain MKK1, active compounds read low 0.951 | S. cerevisiae deletion strains, locus YOR265W, strain rbl2, active compounds read low 0.984 | S. cerevisiae deletion strains, locus YOR270C, strain vph1, active compounds read low 1.03 | S. cerevisiae deletion strains, locus YOR290C, strain snf2, active compounds read low 1.03 | S. cerevisiae deletion strains, locus YOR316C, strain cot1, active compounds read low 0.987 | S. cerevisiae deletion strains, locus YPL051W, strain arl3, active compounds read low 1 | S. cerevisiae deletion strains, locus YPL055C, strain LGE1, active compounds read low 1.02 | S. cerevisiae deletion strains, locus YPL078C, strain atp4, active compounds read low 1.04 | S. cerevisiae deletion strains, locus YPL106C, strain sse1, active compounds read low 1.06 | S. cerevisiae deletion strains, locus YPL240C, strain hsp82, active compounds read low 1.01 | S. cerevisiae deletion strains, locus YPL241C, strain CIN2, active compounds read low 1.01 | S. cerevisiae deletion strains, locus YPL256C, strain CLN2, active compounds read low 0.945 | S. cerevisiae deletion strains, locus YPR119W, strain clb2, active compounds read low 0.982 | S. cerevisiae deletion strains, locus YPR141C, strain kar3, active compounds read low 0.999 | S. cerevisiae deletion strains, locus YPR163C, strain tif3, active compounds read low 0.991 | S. cerevisiae deletion strains, locus YPR167C, strain met16, active compounds read low 0.987 | S. cerevisiae deletion strains, strain wtn01, active compounds read low 0.97 | S. cerevisiae strains, strain wild type, active compounds read low 1.02
active: S. cerevisiae deletion strains, locus YML032C, strain rad52, active compounds read low 0.407 | S. cerevisiae deletion strains, locus YNL250W, strain rad50, active compounds read low 0.429

From PubChem BioAssay AID1159580 (chemical genetic matrix, 2015)
